Data as given in PMC10812921, “Transcriptional Coactivator BOB1 (OBF1, OCA-B) Modulates the Specificity of DNA Recognition by the POU-Domain Factors OCT1 and OCT2 in a Monomeric Configuration”.

Assays:
[1] = target: POU1 (OCT1 POU domain) (human, UniProt P14859 260-458); assay: EMSA-SELEX-seq; no BOB1; 20 mM Tris-HCl pH 7.6, 140 mM NaCl, 10% glycerol, 0.5 mM EDTA, 0.05% Triton X-100, 0.1 mg/mL BSA, 0.1 mg/mL poly(dI-dC), 5 mM DTT, room temperature, 20 min; high values mean tight binding; details: protein: recombinant; dsDNA, one strand shown
Outline: (§1)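 Binding preference is the percentage of sequenced 8-mers matching a motif pattern. Tagged POU-domain proteins expressed in E. coli BL21 were purified under denaturing conditions and renatured. For binding, 30 ng protein met 300 ng of a PCR-amplified double-stranded random 35-nt library, with or without 28 ng coactivator protein, in 20 μL Tris–HCl pH 7.6 binding buffer for 20 min at RT. Complex bands were cut from native 6% PAGE, eluted and PCR-amplified over four rounds, then Illumina-sequenced.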

[2] = target: T1, POU2 (OCT2 POU domain) (human, UniProt P09086 175-386); assay: as above; details: protein: recombinant; dsDNA, one strand shown
T1 sequence: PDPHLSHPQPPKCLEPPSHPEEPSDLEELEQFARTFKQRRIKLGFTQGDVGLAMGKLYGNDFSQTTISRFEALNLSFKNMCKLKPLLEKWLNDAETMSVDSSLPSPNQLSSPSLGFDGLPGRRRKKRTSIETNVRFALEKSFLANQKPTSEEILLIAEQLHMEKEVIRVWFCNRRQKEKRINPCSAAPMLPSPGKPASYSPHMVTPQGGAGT
Outline: as §1

[3] = target: POU1 (OCT1 POU domain);BOB1 (OBF1, OCA-B) (human;human, UniProt P14859;Q16633 260-458;1-256, |); assay: EMSA-SELEX-seq; with BOB1 (ternary complex band); 20 mM Tris-HCl pH 7.6, 140 mM NaCl, 10% glycerol, 0.5 mM EDTA, 0.05% Triton X-100, 0.1 mg/mL BSA, 0.1 mg/mL poly(dI-dC), 5 mM DTT, room temperature, 20 min; high values mean tight binding; details: protein: recombinant;recombinant; copies: 1;1; dsDNA, one strand shown
Outline: as §1

[4] = target: T2, POU2 (OCT2 POU domain);BOB1 (OBF1, OCA-B) (human;human, UniProt P09086;Q16633 175-386;1-256, |); assay: as above; details: protein: recombinant;recombinant; copies: 1;1; dsDNA, one strand shown
T2 sequence 1: T1 sequence
T2 sequence 2: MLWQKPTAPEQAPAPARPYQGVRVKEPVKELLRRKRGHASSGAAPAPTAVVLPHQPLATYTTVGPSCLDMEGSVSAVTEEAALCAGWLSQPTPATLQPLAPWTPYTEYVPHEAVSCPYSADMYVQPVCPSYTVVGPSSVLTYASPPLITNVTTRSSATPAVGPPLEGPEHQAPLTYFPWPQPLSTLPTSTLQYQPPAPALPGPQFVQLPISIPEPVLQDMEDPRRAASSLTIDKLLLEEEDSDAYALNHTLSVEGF
Outline: as §1

Chain of POU1 (OCT1 POU domain) (P14859 260-458): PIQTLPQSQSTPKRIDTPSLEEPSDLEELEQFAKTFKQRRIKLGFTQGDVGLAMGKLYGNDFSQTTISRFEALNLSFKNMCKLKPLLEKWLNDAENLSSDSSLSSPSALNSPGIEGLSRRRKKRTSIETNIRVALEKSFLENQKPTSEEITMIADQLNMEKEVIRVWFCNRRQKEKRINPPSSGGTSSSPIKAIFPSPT

Sequence: AACCAAAA
- binding signal [1]: 0.0522 % of ANNNNAAN 8-mers
- binding signal [2]: 0.0449 % of ANNNNAAN 8-mers
- binding signal [3]: 0.0753 % of ANNNNAAN 8-mers
- binding signal [4]: 0.0388 % of ANNNNAAN 8-mers

Sequence: AACCTAAC
- binding signal [1]: 0.013 % of ANNNNAAN 8-mers
- binding signal [4]: 0.0132 % of ANNNNAAN 8-mers

Sequence: AGAACAAA
- binding signal [1]: 0.032 % of ANNNNAAN 8-mers
- binding signal [2]: 0.0524 % of ANNNNAAN 8-mers
- binding signal [3]: 0.032 % of ANNNNAAN 8-mers
- binding signal [4]: 0.033 % of ANNNNAAN 8-mers

Sequence: ACCCGAAC
- binding signal [1]: 0.0111 % of ANNNNAAN 8-mers
- binding signal [2]: 0.0109 % of ANNNNAAN 8-mers
- binding signal [4]: 0.0132 % of ANNNNAAN 8-mers

Sequence: ACCCAAAC
- binding signal [3]: 0.0164 % of ANNNNAAN 8-mers
- binding signal [4]: 0.0107 % of ANNNNAAN 8-mers

Sequence: ACCGCAAC
- binding signal [1]: 0.0114 % of ANNNNAAN 8-mers
- binding signal [4]: 0.0157 % of ANNNNAAN 8-mers

Sequence: AAACAAAT
- binding signal [1]: 0.352 % of ANNNNAAN 8-mers
- binding signal [2]: 0.266 % of ANNNNAAN 8-mers
- binding signal [3]: 0.761 % of ANNNNAAN 8-mers
- binding signal [4]: 0.669 % of ANNNNAAN 8-mers

Sequence: AGGGAAAA
- binding signal [1]: 0.205 % of ANNNNAAN 8-mers
- binding signal [2]: 0.119 % of ANNNNAAN 8-mers
- binding signal [3]: 0.28 % of ANNNNAAN 8-mers
- binding signal [4]: 0.119 % of ANNNNAAN 8-mers

Sequence: AGCCCAAC
- binding signal [3]: 0.0105 % of ANNNNAAN 8-mers
- binding signal [4]: 0.0124 % of ANNNNAAN 8-mers

Sequence: AGCTCAAC
- binding signal [2]: 0.0132 % of ANNNNAAN 8-mers
- binding signal [3]: 0.0101 % of ANNNNAAN 8-mers
- binding signal [4]: 0.0231 % of ANNNNAAN 8-mers

Sequence: ACGCCAAG
- binding signal [1]: 0.0145 % of ANNNNAAN 8-mers
- binding signal [2]: 0.0167 % of ANNNNAAN 8-mers
- binding signal [4]: 0.014 % of ANNNNAAN 8-mers

Sequence: ACCGAAAC
- binding signal [1]: 0.0107 % of ANNNNAAN 8-mers
- binding signal [2]: 0.0132 % of ANNNNAAN 8-mers
- binding signal [3]: 0.0125 % of ANNNNAAN 8-mers

Sequence: ACCACAAG
- binding signal [1]: 0.0114 % of ANNNNAAN 8-mers
- binding signal [2]: 0.0178 % of ANNNNAAN 8-mers
- binding signal [3]: 0.0113 % of ANNNNAAN 8-mers

Sequence: AACGCAAC
- binding signal [1]: 0.013 % of ANNNNAAN 8-mers
- binding signal [2]: 0.0201 % of ANNNNAAN 8-mers
- binding signal [4]: 0.0182 % of ANNNNAAN 8-mers

Sequence: AGAGGAAT
- binding signal [1]: 0.0828 % of ANNNNAAN 8-mers
- binding signal [2]: 0.115 % of ANNNNAAN 8-mers
- binding signal [3]: 0.0652 % of ANNNNAAN 8-mers
- binding signal [4]: 0.0859 % of ANNNNAAN 8-mers

Sequence: AACCCAAG
- binding signal [1]: 0.0111 % of ANNNNAAN 8-mers
- binding signal [2]: 0.015 % of ANNNNAAN 8-mers
- binding signal [3]: 0.0144 % of ANNNNAAN 8-mers

Sequence: ACCCTAAC
- binding signal [1]: 0.0107 % of ANNNNAAN 8-mers
- binding signal [2]: 0.0121 % of ANNNNAAN 8-mers
- binding signal [4]: 0.0157 % of ANNNNAAN 8-mers

Sequence: AAGAGAAT
- binding signal [1]: 0.0728 % of ANNNNAAN 8-mers
- binding signal [2]: 0.0806 % of ANNNNAAN 8-mers
- binding signal [3]: 0.0738 % of ANNNNAAN 8-mers
- binding signal [4]: 0.0553 % of ANNNNAAN 8-mers

Sequence: AGCAAAAG
- binding signal [1]: 0.0442 % of ANNNNAAN 8-mers
- binding signal [2]: 0.0322 % of ANNNNAAN 8-mers
- binding signal [3]: 0.062 % of ANNNNAAN 8-mers
- binding signal [4]: 0.0429 % of ANNNNAAN 8-mers

Sequence: ACTGCAAC
- binding signal [1]: 0.0114 % of ANNNNAAN 8-mers
- binding signal [2]: 0.0155 % of ANNNNAAN 8-mers
- binding signal [3]: 0.0199 % of ANNNNAAN 8-mers

Sequence: AGTGTAAG
- binding signal [1]: 0.032 % of ANNNNAAN 8-mers
- binding signal [2]: 0.0443 % of ANNNNAAN 8-mers
- binding signal [3]: 0.0406 % of ANNNNAAN 8-mers
- binding signal [4]: 0.0421 % of ANNNNAAN 8-mers

Sequence: ACCATAAT
- binding signal [1]: 0.082 % of ANNNNAAN 8-mers
- binding signal [2]: 0.0967 % of ANNNNAAN 8-mers
- binding signal [3]: 0.0367 % of ANNNNAAN 8-mers
- binding signal [4]: 0.0495 % of ANNNNAAN 8-mers

Sequence: ACGCAAAT
- binding signal [1]: 0.564 % of ANNNNAAN 8-mers
- binding signal [2]: 0.409 % of ANNNNAAN 8-mers
- binding signal [3]: 1.27 % of ANNNNAAN 8-mers
- binding signal [4]: 1.38 % of ANNNNAAN 8-mers

Sequence: ACTTGAAT
- binding signal [1]: 0.0828 % of ANNNNAAN 8-mers
- binding signal [2]: 0.0961 % of ANNNNAAN 8-mers
- binding signal [3]: 0.0613 % of ANNNNAAN 8-mers
- binding signal [4]: 0.071 % of ANNNNAAN 8-mers

Sequence: ACCTCAAC
- binding signal [3]: 0.0129 % of ANNNNAAN 8-mers
- binding signal [4]: 0.0107 % of ANNNNAAN 8-mers

Sequence: ACGCCAAC
- binding signal [2]: 0.0115 % of ANNNNAAN 8-mers
- binding signal [3]: 0.0121 % of ANNNNAAN 8-mers

Sequence: AGCACAAC
- binding signal [1]: 0.0114 % of ANNNNAAN 8-mers
- binding signal [2]: 0.0132 % of ANNNNAAN 8-mers
- binding signal [4]: 0.0124 % of ANNNNAAN 8-mers

Sequence: ACCCCAAG
- binding signal [2]: 0.0115 % of ANNNNAAN 8-mers
- binding signal [3]: 0.0105 % of ANNNNAAN 8-mers

Sequence: ACACCAAC
- binding signal [2]: 0.0127 % of ANNNNAAN 8-mers
- binding signal [3]: 0.0113 % of ANNNNAAN 8-mers
- binding signal [4]: 0.0107 % of ANNNNAAN 8-mers

Sequence: AAATGAAT
- binding signal [1]: 0.256 % of ANNNNAAN 8-mers
- binding signal [2]: 0.273 % of ANNNNAAN 8-mers
- binding signal [3]: 0.181 % of ANNNNAAN 8-mers
- binding signal [4]: 0.239 % of ANNNNAAN 8-mers

Sequence: ACCGGAAG
- binding signal [2]: 0.0127 % of ANNNNAAN 8-mers
- binding signal [4]: 0.0124 % of ANNNNAAN 8-mers

Sequence: AAAGCAAA
- binding signal [1]: 0.106 % of ANNNNAAN 8-mers
- binding signal [2]: 0.0754 % of ANNNNAAN 8-mers
- binding signal [3]: 0.179 % of ANNNNAAN 8-mers
- binding signal [4]: 0.0908 % of ANNNNAAN 8-mers

Sequence: ACCGCAAG
- binding signal [1]: 0.0114 % of ANNNNAAN 8-mers
- binding signal [2]: 0.0127 % of ANNNNAAN 8-mers
- binding signal [3]: 0.0176 % of ANNNNAAN 8-mers

Sequence: ACCACAAC
- binding signal [1]: 0.0107 % of ANNNNAAN 8-mers
- binding signal [2]: 0.0132 % of ANNNNAAN 8-mers

Sequence: AACGCAAT
- binding signal [1]: 0.0347 % of ANNNNAAN 8-mers
- binding signal [2]: 0.0351 % of ANNNNAAN 8-mers
- binding signal [3]: 0.0242 % of ANNNNAAN 8-mers
- binding signal [4]: 0.0314 % of ANNNNAAN 8-mers

Sequence: AATCGAAG
- binding signal [1]: 0.0408 % of ANNNNAAN 8-mers
- binding signal [2]: 0.0547 % of ANNNNAAN 8-mers
- binding signal [3]: 0.0531 % of ANNNNAAN 8-mers
- binding signal [4]: 0.0495 % of ANNNNAAN 8-mers

Sequence: ATAGGAAG
- binding signal [1]: 0.0576 % of ANNNNAAN 8-mers
- binding signal [2]: 0.0696 % of ANNNNAAN 8-mers
- binding signal [3]: 0.0585 % of ANNNNAAN 8-mers
- binding signal [4]: 0.0561 % of ANNNNAAN 8-mers

Sequence: ACCTCAAG
- binding signal [1]: 0.0141 % of ANNNNAAN 8-mers
- binding signal [2]: 0.0127 % of ANNNNAAN 8-mers
- binding signal [3]: 0.0156 % of ANNNNAAN 8-mers

Sequence: AGTACAAA
- binding signal [1]: 0.0336 % of ANNNNAAN 8-mers
- binding signal [2]: 0.0328 % of ANNNNAAN 8-mers
- binding signal [3]: 0.0375 % of ANNNNAAN 8-mers
- binding signal [4]: 0.0446 % of ANNNNAAN 8-mers

Sequence: ACAGCAAC
- binding signal [1]: 0.0153 % of ANNNNAAN 8-mers
- binding signal [2]: 0.0155 % of ANNNNAAN 8-mers
- binding signal [3]: 0.014 % of ANNNNAAN 8-mers
